About 2,000 (36%) of roughly 5,500 compounds were called active. Roughly 18% stayed inconclusive and do not appear here. Rule as the data show it: active = normalized growth mostly below about 0.91 (no sharp cut-off); inconclusive = no clear call, values can overlap the other calls; inactive = mostly above about 0.92. The list shows a part of the results.
Experiment: chemical genetic growth profiling, strain panel (AID 1159580);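 also: tested at 20 µM; growth read once vehicle control cultures reached saturation at 30 °C; 1 = growth at the plate median or of vehicle wells; lower values mean less growth of the strain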
Settings: S. cerevisiae deletion strains, growth OD

Measured: normalized growth

CC(=O)O[C@]1(C(C)=O)CCC2C3C=C(Cl)C4=CC(=O)CC[C@]4(C)C3CC[C@@]21C (some centres undefined)
inactive: locus YAL021C, strain ccr4, stronger effect = lower value 1.02 | locus YAL026C, strain drs2, stronger effect = lower value 1.04 | locus YAL030W, strain snc1, stronger effect = lower value 0.978 | locus YBL061C, strain skt5, stronger effect = lower value 0.997 | locus YBR009C, strain hhf1, stronger effect = lower value 0.999 | locus YBR023C, strain chs3, stronger effect = lower value 1.01 | locus YBR171W, strain sec66, stronger effect = lower value 1.01 | locus YBR231C, strain swc5, stronger effect = lower value 1 | locus YBR279W, strain paf1, stronger effect = lower value 1 | locus YCL011C, strain gbp2, stronger effect = lower value 1 | locus YCL016C, strain dcc1, stronger effect = lower value 0.988 | locus YCL069W, strain vba3, stronger effect = lower value 1.01 | locus YCR088W, strain abp1, stronger effect = lower value 1.01 | locus YDL005C, strain med2, stronger effect = lower value 0.991 | locus YDL040C, strain nat1, stronger effect = lower value 1 | locus YDR001C, strain nth1, stronger effect = lower value 1.01 | locus YDR069C, strain doa4, stronger effect = lower value 0.967 | locus YDR137W, strain rgp1, stronger effect = lower value 0.894 | locus YDR159W, strain sac3, stronger effect = lower value 0.925 | locus YDR195W, strain ref2 1.02 | locus YDR297W, strain sur2, stronger effect = lower value 0.957 | locus YDR334W, strain swr1, stronger effect = lower value 1.01 | locus YDR335W, strain msn5, stronger effect = lower value 0.974 | locus YDR392W, strain spt3, stronger effect = lower value 0.832 | locus YEL003W, strain gim4, stronger effect = lower value 1.01 | locus YEL037C, strain rad23, stronger effect = lower value 1.02 | locus YEL061C, strain CIN8 (second series), stronger effect = lower value 1.01 | locus YER015W, strain faa2, stronger effect = lower value 1.01 | locus YER016W, strain bim1, stronger effect = lower value 0.984 | locus YER111C, strain swi4, stronger effect = lower value 1.01 | locus YER155C, strain BEM2 (second series), stronger effect = lower value 0.99 | locus YFR010W, strain ubp6, stronger effect = lower value 1.03 | locus YGL167C, strain pmr1, stronger effect = lower value 0.993 | locus YGL173C, strain kem1, stronger effect = lower value 1.03 | locus YGL227W, strain vid30, stronger effect = lower value 0.998 | locus YGL240W, strain doc1, stronger effect = lower value 0.952 | locus YGL253W, strain hxk2, stronger effect = lower value 0.991 | locus YHR013C, strain ard1, stronger effect = lower value 1.06 | locus YHR027C, strain rpn1, stronger effect = lower value 0.985 | locus YHR030C, strain SLT2, stronger effect = lower value 1.03 | locus YHR079C, strain IRE1, stronger effect = lower value 1.04 | locus YHR142W, strain chs7, stronger effect = lower value 1 | locus YJL092W, strain hpr5, stronger effect = lower value 1.01 | locus YJL095W, strain BCK1 (second series), stronger effect = lower value 0.983 | locus YJL095W, strain BCK1, stronger effect = lower value 0.991 | locus YJL115W, strain asf1, stronger effect = lower value 1.03 | locus YJL129C, strain trk1, stronger effect = lower value 1.01 | locus YJL154C, strain vps35, stronger effect = lower value 1.01 | locus YJL164C, strain tpk1, stronger effect = lower value 1.01 | locus YJL166W, strain qcr8, stronger effect = lower value 0.98 | locus YJL187C, strain SWE1, stronger effect = lower value 0.952 | locus YJR066W, strain TOR1, stronger effect = lower value 0.98 | locus YKL160W, strain elf1, stronger effect = lower value 0.977 | locus YKR026C, strain gcn3, stronger effect = lower value 1.01 | locus YKR091W, strain srl3, stronger effect = lower value 1.01 | locus YLL001W, strain dnm1, stronger effect = lower value 1.02 | locus YLL026W, stronger effect = lower value 1 | locus YLL041C, strain sdh2, stronger effect = lower value 0.993 | locus YLR027C, strain aat2, stronger effect = lower value 0.97 | locus YLR113W, strain HOG1, stronger effect = lower value 0.923 | locus YLR221C, strain rsa3, stronger effect = lower value 0.986 | locus YLR258W, strain gsy2, stronger effect = lower value 0.958 | locus YLR262C, strain YPT6 (second series), stronger effect = lower value 0.947 | locus YLR320W, strain mms22, stronger effect = lower value 0.991 | locus YLR342W, strain FKS1, stronger effect = lower value 0.974 | locus YLR357W, strain rsc2, stronger effect = lower value 1.04 | locus YLR370C, strain arc18, stronger effect = lower value 0.973 | locus YLR384C, strain iki3, stronger effect = lower value 0.981 | locus YML120C, strain ndi1, stronger effect = lower value 0.967 | locus YMR058W, strain fet3, stronger effect = lower value 1.02 | locus YMR125W, strain sto1, stronger effect = lower value 1 | locus YMR129W, stronger effect = lower value 0.967 | locus YMR205C, strain PFK2, stronger effect = lower value 0.943 | locus YMR231W, strain pep5, stronger effect = lower value 1.02 | locus YNL071W, strain lat1, stronger effect = lower value 1.01 | locus YNL183C, strain NPR1, stronger effect = lower value 0.958 | locus YNL209W, strain ssb2, stronger effect = lower value 0.99 | locus YNL248C, strain rpa49, stronger effect = lower value 1.03 | locus YNL322C, strain KRE1 (second series), stronger effect = lower value 1.01 | locus YNR049C, strain mso1, stronger effect = lower value 0.97 | locus YOR001W, strain rrp6, stronger effect = lower value 0.99 | locus YOR070C, strain gyp1, stronger effect = lower value 0.978 | locus YOR080W, strain dia2, stronger effect = lower value 0.996 | locus YOR083W, strain WHI5, stronger effect = lower value 0.997 | locus YOR106W, strain vam3, stronger effect = lower value 1.03 | locus YOR231W, strain MKK1, stronger effect = lower value 0.994 | locus YOR265W, strain rbl2, stronger effect = lower value 0.979 | locus YOR270C, strain vph1, stronger effect = lower value 1.01 | locus YOR290C, strain snf2, stronger effect = lower value 1.01 | locus YPL051W, strain arl3, stronger effect = lower value 1 | locus YPL078C, strain atp4, stronger effect = lower value 0.996 | locus YPL106C, strain sse1, stronger effect = lower value 1.01 | locus YPL240C, strain hsp82, stronger effect = lower value 1 | locus YPL256C, strain CLN2, stronger effect = lower value 1.04

Source: PubChem BioAssay AID1159580 (chemical genetic matrix, 2015)
